Results reported in PubChem BioAssay (NCATS).
Results filed as inconclusive are left out. Activity calls are given as the source filed them. The call rests on the fitted dose curve; in most records, active means well fitted cell-killing curve with a large enough effect; inconclusive means small, poorly fitted or top-dose-only effect, or effect the other way; inactive means flat fitted curve, though single readings scatter.

Columns and labels:
Test in all cases: Primary qHTS to identify gynecologic anti-cancer compounds using libraries of approved drugs and bioactive compounds (AID 1345084); further: nearly all actives have a fitted effect of over 55% in size
[1] = system: C33A; settings: Gynecologic cancer cell panel viability, ATPlite luminescence, 48 h; series mostly up to 57.5 µM
In short: (§1)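 Cells, 1,000 per well, plated 16 h, then exposed 48 h at 37 C to compounds. Viability by ATPlite luminescence after 15 min at room temperature.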

[2] = system: CASKI; settings: Gynecologic cancer cell panel viability, ATPlite luminescence, 48 h; series mostly up to 57.5 µM
In short: as §1

[3] = system: Es-2; settings: Gynecologic cancer cell panel viability, ATPlite luminescence, 48 h; series mostly up to 57.5 µM
In short: as §1

[4] = system: HeLa; settings: Gynecologic cancer cell panel viability, ATPlite luminescence, 48 h; series mostly up to 57.5 µM
In short: as §1

[5] = system: Hek293T; settings: Gynecologic cancer cell panel viability, ATPlite luminescence, 48 h, control line for the selectivity index; series mostly up to 57.5 µM
In short: as §1

[6] = system: JEG-3; settings: Gynecologic cancer cell panel viability, ATPlite luminescence, 48 h; series mostly up to 57.5 µM
In short: as §1

[7] = system: OV90; settings: Gynecologic cancer cell panel viability, ATPlite luminescence, 48 h; series mostly up to 57.5 µM
In short: as §1

[8] = system: PA-1; settings: Gynecologic cancer cell panel viability, ATPlite luminescence, 48 h; series mostly up to 57.5 µM
In short: as §1

[9] = system: SKOV3; settings: Gynecologic cancer cell panel viability, ATPlite luminescence, 48 h; series mostly up to 57.5 µM
In short: as §1

[10] = system: Tov-21-G; settings: Gynecologic cancer cell panel viability, ATPlite luminescence, 48 h; series mostly up to 57.5 µM
In short: as §1

[11] = system: Tov112D; settings: Gynecologic cancer cell panel viability, ATPlite luminescence, 48 h; series mostly up to 57.5 µM
In short: as §1
On the % scale 0 is the no-effect control and ±100 the full control effect.

Cc1cc(OCc2nc(-c3ccccc3Cl)cs2)ccc1OCC(=O)O
inactive: Potency [1] | Potency [2] | Potency [3] | Potency [4] | Potency [5] | Potency [6] | Potency [7] | Potency [8] | Potency [9] | Potency [10] | Potency [11]

Cc1nc2ccc(Oc3ccc(F)cc3)cc2c(=O)n1C[C@H]1CCCN(C(C)C)C1
inactive: Potency [1] | Potency [2] | Potency [3] | Potency [4] | Potency [5] | Potency [6] | Potency [7] | Potency [8] | Potency [9] | Potency [10] | Potency [11]

CC(C)S(=O)(=O)N[C@H]1CCOC[C@@H]1c1ccc(-c2ccc(C#N)s2)cc1
inactive: Potency [1] | Potency [2] | Potency [3] | Potency [4] | Potency [5] | Potency [6] | Potency [7] | Potency [8] | Potency [9] | Potency [10] | Potency [11]

CC(O)(CC(=O)O)CC(=O)OCc1ccc(O[C@@H]2O[C@H](CO)[C@@H](O)[C@H](O)[C@H]2O)cc1 (some centres undefined)
inactive: Potency [1] | Potency [2] | Potency [3] | Potency [4] | Potency [5] | Potency [6] | Potency [7] | Potency [8] | Potency [9] | Potency [10] | Potency [11]

Cc1ccc(C)c(OCCn2cc(C(=O)O)c3ccccc32)c1
inactive: Potency [1] | Potency [2] | Potency [3] | Potency [4] | Potency [5] | Potency [6] | Potency [7] | Potency [8] | Potency [9] | Potency [10] | Potency [11]

C[C@@H]1CC[C@]2(C(=O)O)CC[C@]3(C)C(=CCC4[C@@]5(C)CC[C@H](O)C(C)(C)C5C(O)C[C@]43C)[C@@H]2[C@]1(C)O (some centres undefined)
inactive: Potency [1] | Potency [2] | Potency [3] | Potency [4] | Potency [5] | Potency [6] | Potency [7] | Potency [8] | Potency [9] | Potency [10] | Potency [11]

O=C1NC(Cc2c[nH]c3ccccc23)C(=O)NC1Cc1cnc[nH]1 (centres undefined)
inactive: Potency [1] | Potency [2] | Potency [3] | Potency [4] | Potency [5] | Potency [6] | Potency [7] | Potency [8] | Potency [9] | Potency [10] | Potency [11]

CC1(C)[C@@H](O)CC[C@]2(C)[C@H]3CC=C4[C@@H]5C[C@](C)(C(=O)O)CC[C@]5(C)CC[C@@]4(C)[C@]3(C)CC[C@@H]12
inactive: Potency [1] | Potency [2] | Potency [3] | Potency [4] | Potency [5] | Potency [6] | Potency [7] | Potency [8] | Potency [9] | Potency [10] | Potency [11]

O=C1NC(=O)C(c2cn(-c3ccccc3)nc2-c2ccc(F)cc2)N1 (centres undefined)
inactive: Potency [1] | Potency [2] | Potency [3] | Potency [4] | Potency [5] | Potency [6] | Potency [7] | Potency [8] | Potency [9] | Potency [10] | Potency [11]

CC(C)=CCC/C(C)=C/CC/C(C)=C/COC1OC(COC2OCC(OC3OCC(O)C(O)C3O)C(O)C2O)C(O)C(OC2OC(C)C(OC3OC(C)C(OC4OCC(OC5OC(C)C(O)C(O)C5O)C(O)C4O)C(O)C3O)C(O)C2O)C1O (centres undefined)
inactive: activity change, negative = cytotoxicity [1] 4.68% [at 6.55 µM] | activity change, negative = cytotoxicity [2] -7.12% [at 6.55 µM] | activity change, negative = cytotoxicity [3] -6.21% [at 6.55 µM] | activity change, negative = cytotoxicity [4] -2.03% [at 6.55 µM] | activity change, negative = cytotoxicity [5] -3.08% [at 6.55 µM] | activity change, negative = cytotoxicity [6] -0.54% [at 6.55 µM] | activity change, negative = cytotoxicity [7] -9.19% [at 6.55 µM] | activity change, negative = cytotoxicity [8] -4.48% [at 6.55 µM] | activity change, negative = cytotoxicity [9] -3.45% [at 6.55 µM] | activity change, negative = cytotoxicity [10] -0.577% [at 6.55 µM] | activity change, negative = cytotoxicity [11] -7.57% [at 6.55 µM]

COC(=O)C1=CO[C@@H](O)C2C(CO)=CCC12 (some centres undefined)
inactive: Potency [1] | Potency [2] | Potency [3] | Potency [4] | Potency [5] | Potency [6] | Potency [7] | Potency [8] | Potency [9] | Potency [10] | Potency [11]

COc1cc2c(c(OC)c1CC=C(C)C)C[C@H](c1ccc(O)cc1O)CO2
inactive: Potency [1] | Potency [2] | Potency [3] | Potency [4] | Potency [5] | Potency [6] | Potency [7] | Potency [8] | Potency [9] | Potency [10] | Potency [11]

O=C(Nc1ccc(S(=O)(=O)Nc2ccccc2Cl)c(Cl)c1)c1ccccn1
inactive: Potency [1] | Potency [2] | Potency [3] | Potency [4] | Potency [5] | Potency [6] | Potency [7] | Potency [8] | Potency [9] | Potency [10] | Potency [11]

C[S+](CC[C@H](N)C(=O)[O-])C[C@H]1O[C@@H](n2cnc3c(N)ncnc32)[C@H](O)[C@@H]1O (some centres undefined)
inactive: Potency [1] | Potency [2] | Potency [3] | Potency [4] | Potency [5] | Potency [6] | Potency [7] | Potency [8] | Potency [9] | Potency [10] | Potency [11]
